Reference: PubChem BioAssay

These compounds were tested against Dihydroorotate dehydrogenase (quinone), mitochondrial (Plasmodium falciparum (isolate 3D7)) (UniProt Q08210) (assay: PfDHODH enzyme inhibitors, primary screen, biochemical, C-terminal His tag, absorbance 600 nm (AID 1175;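 further: recombinant parasite enzyme with a five histidine tag at its C terminus; test concentration not given here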)). Settings: DCIP absorbance 600 nm, higher = more signal, called active from +8 up or from −8 down.
Dihydroorotate dehydrogenase (quinone), mitochondrial (Plasmodium falciparum (isolate 3D7)), sequence (Q08210 whole entry, looked up): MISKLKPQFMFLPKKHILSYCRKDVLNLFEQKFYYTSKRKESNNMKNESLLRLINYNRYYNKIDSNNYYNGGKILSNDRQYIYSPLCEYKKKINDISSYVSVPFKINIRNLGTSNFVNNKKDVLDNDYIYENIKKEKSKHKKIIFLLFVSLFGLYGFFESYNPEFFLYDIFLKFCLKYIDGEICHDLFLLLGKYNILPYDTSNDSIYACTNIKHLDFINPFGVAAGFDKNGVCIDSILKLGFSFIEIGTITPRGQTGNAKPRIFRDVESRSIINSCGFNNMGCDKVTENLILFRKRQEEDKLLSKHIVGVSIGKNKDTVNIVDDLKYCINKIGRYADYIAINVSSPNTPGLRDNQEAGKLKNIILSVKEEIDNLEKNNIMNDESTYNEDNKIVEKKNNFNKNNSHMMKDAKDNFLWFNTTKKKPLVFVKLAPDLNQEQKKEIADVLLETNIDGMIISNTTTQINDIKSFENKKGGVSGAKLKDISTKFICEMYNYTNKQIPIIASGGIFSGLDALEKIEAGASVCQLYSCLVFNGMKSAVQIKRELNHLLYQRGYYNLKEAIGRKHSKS

Composite z-score, inactive:
CCCCC(O)C1C=CC2C(=O)N(C)C(=O)C2N1Nc1ccccc1 (stereo not given) 0.957
O=C1C2C=CC(C(O)c3cccs3)N(Nc3ccccc3)C2C(=O)N1c1ccccc1 (stereo not given) -0.116
COC(=O)[C@@]1(Cc2ccccc2)[C@@H]2[C@@H](CC(=O)[C@H]2CC(=O)C(=O)N(C)C)CN1C(=O)c1ccccc1 0.823
CC=CC(O)C1C=CC2C(=O)N(C)C(=O)C2N1NC(=O)OC(C)(C)C (stereo not given) -0.0735
CN(C)C(=O)[C@]1(Cc2ccccc2)N=C(c2ccc(OCCCO)cc2)O[C@@H]1c1ccccc1 0.179
C=CCC(OC(C)=O)[C@@H]1[C@@H](N(Cc2cccc3ccccc23)C(=O)c2ccc(-c3ccccc3)cc2)c2cc(OCCCO)ccc2N1C(=O)c1ccc2ccccc2n1 (stereo not given in full) -0.318
C=CCC(OC(C)=O)[C@@H]1[C@@H](N(Cc2ccc(-c3ccccc3)cc2)C(=O)c2ccc(-c3ccccc3)cc2)c2cc(OCCCO)ccc2N1C(=O)c1ccc2ccccc2n1 (stereo not given in full) -0.149
NC(=O)NCC#Cc1ccc2c(c1)[C@]1(C(=O)N2)[C@H](C(=O)N2CCCCCCC2)[C@H]2C(=O)O[C@H](c3ccccc3)[C@H](c3ccccc3)N2[C@@H]1c1ccc(O)cc1 0.246
C=CCC(OC(C)=O)[C@@H]1[C@@H](N(Cc2ccc(-c3cccc(C(F)(F)F)c3)o2)C(=O)Cc2ccc(F)cc2)c2cc(OCCCO)ccc2N1C(=O)c1ccc2ccccc2c1 (stereo not given in full) -1.26
O=C1C2C=CC(C(O)c3ccc([N+](=O)[O-])cc3)N(Nc3ccccc3)C2C(=O)N1c1ccccc1 (stereo not given) -1.03
O=C1c2ccccc2[C@@]2(Cc3ccccc3N(Cc3ccccc3)C2=O)[C@H](c2ccc(CO)cc2)N1Cc1ccccc1 -2.87
CCOC(=O)C[C@H]1[C@H](OC(=O)Cc2ccc3c(c2)OCO3)[C@@H](NC(=O)c2ccccc2)c2cc(OCCCO)ccc2N1C(=O)Cc1ccc(OC)cc1 -1.37
CCOC(=O)C[C@H]1[C@H](OC(=O)c2ccc(-c3ccccc3)cc2)[C@@H](NC(=O)CC(C)C)c2cc(OCCCO)ccc2N1C(=O)Cc1ccc(OC)cc1 0.423
CC(C)CNC(=O)[C@@H]1c2ccccc2C(=O)N(C2Cc3ccccc3C2)[C@H]1c1ccc(CO)cc1 -0.417
C=C(COC)C(=O)CC[C@@H](OC(C)=O)c1ccc(OCCO)cc1 -5.2
COCCOC(=O)N1C(=O)[C@@]2(c3cc(C#CC4(O)CCCCCC4)ccc31)[C@H](c1ccc(OCCO)cc1)N1[C@H](c3ccccc3)[C@H](c3ccccc3)OC(=O)[C@H]1[C@@H]2C(=O)N1CCCCCCC1 0.0448
[N-]=[N+]=NCc1ccccc1C[C@]1(C(=O)O)COC(c2ccc(OCCCO)cc2)=N1 1.54
N[C@@H](Cc1ccccc1)Cn1cc(C2(O)CCCCC2)nn1 -0.0324
Cc1ccc(F)cc1S(=O)(=O)N[C@@H]1CCN(Cc2ccc3[nH]ccc3c2)C1 -0.203
COCCOC(=O)N1C(=O)[C@@]2(c3cc(C#CC4=CCCCC4)ccc31)[C@H](c1ccccc1OCCO)N1[C@H](c3ccccc3)[C@H](c3ccccc3)OC(=O)[C@H]1[C@@H]2C(N)=O -0.176
CC1(C)OC[C@@]23C=C(Br)[C@@H](C[C@H]12)[C@@]1(CO1)C3=O 0.253
CN1C(=O)C2C=CC(C(O)c3ccc(-c4ccccc4)s3)N(Nc3ccccc3)C2C1=O (stereo not given) 0.71
C=C(COC)/C(=C/C[C@H](OC(=O)c1ccncc1)c1ccc(OCCO)cc1)c1cc(C(=O)OC)ccc1OC -1.46
COCCn1c(C(=O)N2CCCC2)cc2c1C[C@H]1CN(C(=O)c3ccccc3)[C@@](Cc3ccccc3)(C(=O)OC)[C@@H]21 0.132
CCC[C@@H]1C=C(C(=O)OCC)[C@H](c2ccccc2)N1S(=O)(=O)c1ccc(C)cc1 -0.0973
COCC(=C=CC[C@@H](O)c1cccc(OCCO)c1)C[C@@H](O)COCc1ccccc1 -2.13
CC(C)[C@@H](C(=O)O)n1cc(-c2ccccc2)nn1 -0.207
CN(C)CCCCNC(=O)[C@H]1C[C@H]2C(=O)NCC(=O)N2[C@H]1c1cccc(OCCO)c1 -0.0392
[N-]=[N+]=NCc1ccccc1C[C@]1(C(=O)N2CCOCC2)N=C(c2ccc(OCCCO)cc2)O[C@H]1c1ccccc1CN=[N+]=[N-] 1.21
C=CCNC(=O)[C@@H]1[C@H]2C(=O)O[C@H](c3ccccc3)[C@H](c3ccccc3)N2[C@H](c2ccccc2OCCO)[C@@]12C(=O)N(C(=O)OCCOC)c1ccc(C#CCCO)cc12 -0.202
CC(C)=CCN(C(=O)C#Cc1ccccc1)[C@H](CO)c1ccccc1 0.885
Cc1ccccc1C(O)C1C=CC2C(=O)N(c3ccccc3)C(=O)C2N1Nc1ccccc1F (stereo not given) 0.115
C=CC[C@]1(C(=O)NCc2ccccc2)COC(c2ccc(OCCCO)cc2)=N1 -0.267
C=C(/C(=C/C[C@@H](OC(C)=O)c1ccccc1OCCO)c1cc(C(=O)OC)ccc1OC)C(C)C -1.22
CCCC=C(CCC)[C@@H](NS(=O)(=O)c1ccc(Cl)cc1)c1ccccc1 -0.532
